Measurements as given in PubChem BioAssay AID1159580 (chemical genetic matrix, 2015).
Where “and” joins values, the source holds several entries; their conditions need not be identical. Equal values may be shown once. The campaign covered roughly 5,500 compounds. About 2,000 (36%) were called active. Inconclusive results (about 18%) are left out. Cut-off read from the data, not from the text of the source: active = normalized growth mostly below about 0.91 (no sharp cut-off); inconclusive = no clear call, values can overlap the other calls; inactive = mostly above about 0.92. This is one part of the list.

Experiment: chemical genetic growth profiling, strain panel (AID 1159580);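 note: tested at 20 µM; growth read once vehicle control cultures reached saturation at 30 °C; 1 = growth at the plate median or of vehicle wells; lower values mean less growth of the strain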
Settings: S. cerevisiae deletion strains, growth OD

Measured: normalized growth

COc1cc2c(cc1OC)C(C)NCC2 (stereo unspecified)
inactive: locus YAL013W, strain DEP1, hits give low values 0.996 | locus YAL021C, strain ccr4, hits give low values 0.967 | locus YAL026C, strain drs2, hits give low values 0.959 | locus YAL030W, strain snc1, hits give low values 0.985 | locus YBL061C, strain skt5, hits give low values 0.97 | locus YBR009C, strain hhf1, hits give low values 0.965 | locus YBR021W, strain FUR4, hits give low values 0.995 | locus YBR023C, strain chs3, hits give low values 0.957 | locus YBR171W, strain sec66, hits give low values 0.958 | locus YBR229C, strain ROT2, hits give low values 0.995 | locus YBR231C, strain swc5, hits give low values 0.982 | locus YBR279W, strain paf1, hits give low values 0.989 | locus YCL011C, strain gbp2, hits give low values 0.979 | locus YCL016C, strain dcc1, hits give low values 1 | locus YCL029C, strain bik1, hits give low values 0.979 | locus YCL069W, strain vba3, hits give low values 0.962 | locus YCR088W, strain abp1, hits give low values 0.982 | locus YDL005C, strain med2, hits give low values 0.976 | locus YDL035C, strain GPR1, hits give low values 1 | locus YDL040C, strain nat1, hits give low values 0.984 | locus YDL074C, strain BRE1, hits give low values 1 | locus YDL101C, strain DUN1, hits give low values 0.996 | locus YDL185W, strain tfp1, hits give low values 0.986 | locus YDL192W, strain arf1, hits give low values 0.98 | locus YDR001C, strain nth1, hits give low values 0.988 | locus YDR069C, strain doa4, hits give low values 0.921 | locus YDR101C, strain arx1, hits give low values 0.979 | locus YDR137W, strain rgp1, hits give low values 0.977 | locus YDR150W, strain NUM1, hits give low values 1.01 | locus YDR159W, strain sac3, hits give low values 0.927 | locus YDR162C, strain NBP2, hits give low values 1.02 | locus YDR195W, strain ref2 0.963 | locus YDR297W, strain sur2, hits give low values 1 | locus YDR318W, strain mcm21, hits give low values 0.986 | locus YDR334W, strain swr1, hits give low values 0.951 | locus YDR335W, strain msn5, hits give low values 0.971 | locus YDR388W, hits give low values 0.978 | locus YDR392W, strain spt3, hits give low values 0.992 | locus YDR502C, strain sam2, hits give low values 0.981 | locus YEL003W, strain gim4, hits give low values 0.976 | locus YEL037C, strain rad23, hits give low values 0.968 | locus YEL061C, strain CIN8 (second series), hits give low values 0.966 | locus YEL061C, strain CIN8, hits give low values 0.995 | locus YER015W, strain faa2, hits give low values 0.976 | locus YER016W, strain bim1, hits give low values 0.983 | locus YER110C, hits give low values 0.963 | locus YER111C, strain swi4, hits give low values 0.959 | locus YER155C, strain BEM2 (second series), hits give low values 0.985 | locus YER155C, strain BEM2, hits give low values 0.99 | locus YER167W, strain BCK2, hits give low values 0.994 | locus YFR010W, strain ubp6, hits give low values 0.945 | locus YGL078C, strain dbp3, hits give low values 0.982 | locus YGL086W, strain mad1, hits give low values 0.982 | locus YGL167C, strain pmr1, hits give low values 0.969 | locus YGL173C, strain kem1, hits give low values 0.97 | locus YGL227W, strain vid30, hits give low values 0.985 | locus YGL240W, strain doc1, hits give low values 0.986 | locus YGL248W, strain PDE1, hits give low values 1 | locus YGL253W, strain hxk2, hits give low values 0.961 | locus YGR078C, strain PAC10, hits give low values 1.02 | locus YGR135W, strain pre9, hits give low values 0.959 | locus YGR252W, strain gcn5, hits give low values 0.996 | locus YHR013C, strain ard1, hits give low values 0.961 | locus YHR027C, strain rpn1, hits give low values 0.976 | locus YHR030C, strain SLT2, hits give low values 0.993 and 1.04 | locus YHR079C, strain IRE1 (second series), hits give low values 0.979 | locus YHR079C, strain IRE1, hits give low values 1.03 | locus YHR094C, strain hxt1, hits give low values 0.985 | locus YHR129C, strain ARP1, hits give low values 1 | locus YHR142W, strain chs7, hits give low values 0.988 | locus YHR200W, strain rpn10, hits give low values 0.98 | locus YIL066C, strain RNR3, hits give low values 1.02 | locus YIL073C, strain SPO22, hits give low values 1.02 | locus YIL125W, strain kgd1, hits give low values 0.981 | locus YIR030C, strain dcg1, hits give low values 0.976 | locus YJL092W, strain hpr5, hits give low values 0.936 | locus YJL095W, strain BCK1 (second series), hits give low values 0.969 | locus YJL095W, strain BCK1, hits give low values 1.02 and 0.99 | locus YJL115W, strain asf1, hits give low values 0.951 | locus YJL129C, strain trk1, hits give low values 0.948 | locus YJL134W, strain LCB3, hits give low values 0.988 | locus YJL154C, strain vps35, hits give low values 0.974 | locus YJL164C, strain tpk1, hits give low values 1.01 | locus YJL166W, strain qcr8, hits give low values 0.977 | locus YJL168C, strain set2, hits give low values 0.978 | locus YJL187C, strain SWE1 (second series), hits give low values 1.01 | locus YJL187C, strain SWE1, hits give low values 0.961 | locus YJR043C, strain POL32, hits give low values 1.02 | locus YJR066W, strain TOR1, hits give low values 0.966 | locus YJR075W, strain HOC1, hits give low values 1.02 | locus YKL009W, strain mrt4, hits give low values 0.984 | locus YKL068W, hits give low values 0.98 | locus YKL085W, strain MDH1 (second series), hits give low values 1.01 | locus YKL085W, strain MDH1, hits give low values 1.01 | locus YKL160W, strain elf1, hits give low values 1.01 | locus YKL190W, strain CNB1, hits give low values 1 | locus YKR001C, strain vps1, hits give low values 0.982 | locus YKR026C, strain gcn3, hits give low values 0.974 | locus YKR091W, strain srl3, hits give low values 0.987 | locus YLL001W, strain dnm1, hits give low values 0.977 | locus YLL026W, hits give low values 0.986 | locus YLL041C, strain sdh2, hits give low values 0.963 | locus YLR027C, strain aat2, hits give low values 0.966 | locus YLR039C, strain RIC1, hits give low values 1.02 | locus YLR058C, strain SHM2, hits give low values 0.996 | locus YLR102C, strain apc9, hits give low values 0.991 | locus YLR113W, strain HOG1, hits give low values 1.01 | locus YLR221C, strain rsa3, hits give low values 0.989 | locus YLR258W, strain gsy2, hits give low values 0.978 | locus YLR262C, strain YPT6 (second series), hits give low values 0.964 | locus YLR262C, strain YPT6, hits give low values 1.05 | locus YLR268W, strain sec22, hits give low values 0.987 | locus YLR320W, strain mms22, hits give low values 0.997 | locus YLR330W, strain CHS5, hits give low values 0.991 | locus YLR342W, strain FKS1 (second series), hits give low values 0.999 | locus YLR342W, strain FKS1, hits give low values 0.982 | locus YLR357W, strain rsc2, hits give low values 0.94 | locus YLR370C, strain arc18, hits give low values 0.955 | locus YLR371W, strain rom2, hits give low values 0.98 | locus YLR384C, strain iki3, hits give low values 0.996 | locus YLR418C, strain cdc73, hits give low values 0.98 | locus YML016C, strain PPZ1, hits give low values 0.988 | locus YML032C, strain rad52, hits give low values 0.978 | locus YML120C, strain ndi1, hits give low values 0.989 | locus YML124C, strain tub3, hits give low values 0.986 | locus YMR058W, strain fet3, hits give low values 0.972 | locus YMR078C, strain ctf18, hits give low values 0.981 | locus YMR125W, strain sto1, hits give low values 0.933 | locus YMR129W, hits give low values 0.985 | locus YMR205C, strain PFK2, hits give low values 0.989 | locus YMR223W, strain ubp8, hits give low values 0.977 | locus YMR231W, strain pep5, hits give low values 0.964 | locus YMR307W, strain GAS1, hits give low values 1.03 | locus YNL067W, strain RPL9B, hits give low values 1.02 | locus YNL071W, strain lat1, hits give low values 0.981 | locus YNL128W, strain TEP1, hits give low values 0.998 | locus YNL153C, strain GIM3, hits give low values 1.02 | locus YNL183C, strain NPR1, hits give low values 0.974 | locus YNL209W, strain ssb2, hits give low values 0.976 | locus YNL233W, strain BNI4, hits give low values 1.02 | locus YNL248C, strain rpa49, hits give low values 0.955 | locus YNL250W, strain rad50, hits give low values 0.972 | locus YNL271C, strain bni1, hits give low values 0.985 | locus YNL298W, strain CLA4, hits give low values 0.972 | locus YNL307C, strain MCK1, hits give low values 0.978 | locus YNL322C, strain KRE1 (second series), hits give low values 0.95 | locus YNR049C, strain mso1, hits give low values 0.952 | locus YNR052C, strain pop2, hits give low values 0.974 | locus YOL012C, strain htz1 0.939 | locus YOL147C, strain pex11, hits give low values 0.989 | locus YOR001W, strain rrp6, hits give low values 0.951 | locus YOR061W, strain CKA2, hits give low values 0.992 | locus YOR069W, strain VPS5, hits give low values 0.987 | locus YOR070C, strain gyp1, hits give low values 0.986 | locus YOR080W, strain dia2, hits give low values 0.982 | locus YOR083W, strain WHI5, hits give low values 1.02 | locus YOR106W, strain vam3, hits give low values 0.998 | locus YOR136W, strain idh2, hits give low values 0.976 | locus YOR144C, strain elg1, hits give low values 0.985 | locus YOR184W, strain ser1, hits give low values 0.998 | locus YOR231W, strain MKK1, hits give low values 1.02 | locus YOR265W, strain rbl2, hits give low values 0.977 | locus YOR270C, strain vph1, hits give low values 0.949 | locus YOR290C, strain snf2, hits give low values 0.997 | locus YOR316C, strain cot1, hits give low values 0.99 | locus YPL051W, strain arl3, hits give low values 0.972 | locus YPL078C, strain atp4, hits give low values 1 | locus YPL106C, strain sse1, hits give low values 0.957 | locus YPL240C, strain hsp82, hits give low values 0.964 | locus YPL241C, strain CIN2, hits give low values 1 | locus YPL256C, strain CLN2, hits give low values 1.03 | locus YPR119W, strain clb2, hits give low values 0.97 | locus YPR141C, strain kar3, hits give low values 0.987 | locus YPR163C, strain tif3, hits give low values 0.994 | locus YPR167C, strain met16, hits give low values 0.964 | strain wtn01, hits give low values 0.96
